RORgamma inh – inhibitors of mouse ROR gamma transcriptional activity | Drosophila S2 Gal4-RORgamma UAS-luciferase reporter, 20 h | Potency, µM (highest dose often 53.6 µM), inactives show top-dose activity change, negative = inhibition, actives largely listed as inhibitors | 310,000 tested, 5.4% active | AID 2551; note: % is set by controls: 0 for no effect and ±100 for the full control effect; nearly all actives have a fitted effect of over 60% in size
Target sequence (P51450 whole entry, looked up, the tested form may be a part): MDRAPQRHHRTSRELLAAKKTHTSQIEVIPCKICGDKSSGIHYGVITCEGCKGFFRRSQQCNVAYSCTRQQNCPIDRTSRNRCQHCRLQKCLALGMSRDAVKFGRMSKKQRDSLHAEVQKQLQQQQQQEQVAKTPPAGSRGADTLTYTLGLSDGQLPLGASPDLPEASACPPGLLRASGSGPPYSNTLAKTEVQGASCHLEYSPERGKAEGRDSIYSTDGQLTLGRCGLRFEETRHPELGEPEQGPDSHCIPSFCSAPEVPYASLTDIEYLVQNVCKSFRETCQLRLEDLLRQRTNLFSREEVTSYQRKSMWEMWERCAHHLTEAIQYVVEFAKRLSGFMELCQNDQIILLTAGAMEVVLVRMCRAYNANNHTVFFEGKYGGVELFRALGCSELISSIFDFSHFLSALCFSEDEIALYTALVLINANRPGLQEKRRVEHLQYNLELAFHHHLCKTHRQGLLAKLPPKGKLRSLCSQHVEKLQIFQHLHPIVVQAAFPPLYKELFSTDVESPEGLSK
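Read-out: Photinus luciferase luminescence; inhibitors lower reporter signal. Insect Schneider cells with Gal4-ROR gamma fusion under metallothionein promoter, UAS reporter; 700 uM final copper sulfate induction, 20 hr, ambient temperature.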
SW480 rerep – induces DNA re-replication in SW480 colon adenocarcinoma cells | SW480 DNA re-replication, Hoechst DNA content imaging, 48 h | Potency, µM (doses to about 46.1 µM), inactives show at the top dose re-replication activation, usual class: activators | 340,000 tested, 1.8% active | AID 624297; note: % of control where 0% means no effect; nearly all actives have a fitted effect of over 55% in size
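Readout is total intensity of Hoechst-stained nuclei, excited at 405 nm and collected at 500-530 nm. Compound treatment lasted 48 hr at 37 C in 5% CO2 before staining.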
MCF10A rereplic – inducers of DNA re-replication in MCF 10A breast cells | Potency, µM (doses to about 46.1 µM), without a hit: at the top dose activity, positive = re-replication, hits mostly activators | MCF 10A DNA re-replication, Hoechst nuclear intensity, 48 h | 350,000 tested, 2.9% active; note: % of control where 0% means no effect; nearly all actives have a fitted effect of over 50% in size
Gal4-VP16 FLuc – counter-screen for ROR gamma inhibitors: Gal4-VP16 reporter; Drosophila S2 Gal4-VP16 UAS-luciferase, luminescence, 20 h; Potency, µM (series often up to 53.6 µM), for the others: at the top dose activity, negative = inhibition, most hits filed as inhibitors; 310,000 tested, 3.5% active; AID 2546;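 note: Gal4-VP16 expression switched on by copper sulfate through the metallothionein promoter; % is set by controls: 0 for no effect and ±100 for the full control effect; nearly all actives have a fitted effect of over 50% in size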
KB-3-1 tox – KB-3-1 parental cell cytotoxicity | KB-3-1 viability, CellTiter-Glo ATP luminescence, 72 h | 400,000 tested, 1.4% active | Potency, µM (highest dose often 46.1 µM), most hits filed as cytotoxic; note: % is set by controls: 0 for no effect and ±100 for the full control effect; nearly all actives have a fitted effect of over 60% in size
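Viability of parental KB-3-1 cells, measured by CellTiter-Glo luminescence, followed a 72 h incubation at 37 °C with pinned compounds in phenol-red-free DMEM containing 10% FBS.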
KB-V1 MDR tox – kills drug-selected multidrug resistant KB-V1 cells. KB-V1 MDR cells viability, CellTiter-Glo, 72 h. Potency, µM (titrated, usually from 46.1 µM), most hits filed as cytotoxic. 400,000 tested, 3.4% active; note: % is set by controls: 0 for no effect and ±100 for the full control effect; nearly all actives have a fitted effect of over 60% in size
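Cytotoxicity via CellTiter-Glo luminescence after 72 h compound exposure at 37 degrees C. Cells: drug-selected KB-V1 line, DMEM phenol-red free plus 10% FBS. Compounds tested at multiple concentrations; normalized data fitted to concentration-effect curves.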
Numbers without * were called inactive; i = inactive; ? = inconclusive; . = not tested or not shown; [ ] = remark or other dose. Most compounds without a hit are left out; they make up all but 10% or so of the library. Calls come from the whole dose curve; as a rule, active = well fitted curve in the direction sought with a large enough effect; inconclusive = small, poorly fitted or top-dose-only effect, or another doubt; inactive = no such curve, though single readings can be large; an effect the other way counts as inactive or inconclusive. Potency is the fitted concentration of half-maximal effect.

SMILES	RORgamma inh	SW480 rerep	MCF10A rereplic	Gal4-VP16 FLuc	KB-3-1 tox	KB-V1 MDR tox
O=C(NC12CC3CC(CC(C3)C1)C2)c1cc2nc(-c3ccco3)cc(C(F)(F)F)n2n1	-24.9%	14.6µM*	3.66µM*	?	i	i
CCOc1ccc(NC(=O)CSc2nccn2-c2cccc(C)c2C)cc1	.	.	.	.	?	i
O=C(NCc1ccc(F)cc1)c1cccc(N2CCCS2(=O)=O)c1	.	.	.	.	i	i
CC(=O)CSc1ncnc2sc3c(c12)CCCC3	-28.6%	-14.7%	6.3%	10.7%	i	i
O=C(C1CCN(S(=O)(=O)c2cccc3nonc23)CC1)N1CCN(c2ccc(F)cc2)CC1	.	.	.	.	i	i
CC(C)Oc1ccc(/C=N/NC(N)=S)cc1	5.01µM*	?	?	2.82µM*	?	14.6µM*
CCCN1CCN(CCNC(=O)Nc2cc(C)ccc2OC)CC1	.	.	.	.	i	i
Cc1cc(=O)c2cc(Br)ccc2[nH]1	9.7%	-0.2%	4.1%	3.4%	i	16.4µM*
O=C(c1ccc(CNS(=O)(=O)c2cccc(C(F)(F)F)c2)cc1)N1CCOCC1	-3.6%	-3.2%	-6.6%	-1.0%	i	13µM*
Cc1cccc(CNc2ncncc2-c2cccc(NS(C)(=O)=O)c2)c1	-34.6%	.	.	1.5%	.	.
O=C(CC1N=C2c3ccccc3N=C(SCC(=O)Nc3cccc(C(F)(F)F)c3)N2C1=O)NCc1cccs1 (stereo not drawn)	.	.	.	.	i	i
Cc1cc(N2CCN(CC(O)C(F)(F)F)CC2)c2ccccc2n1 (stereo not drawn)	0.4%	-4.9%	5.0%	-2.6%	i	i
Cc1cc(/C=C(\C#N)C(=O)Nc2ccccc2)c(C)n1-c1ccc(C(=O)O)cc1	?	4.2%	0.9%	-9.4%	i	i
COc1ccc(-c2cc(NC=O)c3ncc(-c4cccc(OC)c4)n3c2)cc1	.	.	.	.	6.51µM*	7.31µM*
CCOc1ccc(C(=O)NCc2nc(-c3ccc(Cl)cc3)no2)cc1OCC	.	.	.	.	i	i
CSc1ccccc1NC(=O)CN(Cc1ccccc1)S(C)(=O)=O	-2.2%[0.365 µM]	3.8%	11.6%	.	i	20.6µM*
CC(C)Cn1cc(C(=O)N2CCN(c3cccc(Cl)c3)CC2)c2c3ccccc3n(C)c2c1=O	.	.	.	.	?	i
O=C(O)c1c2c(nc3ccccc13)/C(=C/c1ccc(OC(F)F)cc1)CCC2	35.6%	-0.4%	12.5%	-7.6%	i	?
CCCCc1ccc2nc(NC(=O)OC)[nH]c2c1	-7.6%[16.9 µM]	0.128µM*	?	-1.4%[17 µM]	.	.
CC(C)CO/N=C1/[C@H]2O[C@@H]2[C@@H](O)[C@H]2[C@H]1CCn1c(=O)n(-c3ccccc3)c(=O)n12	0.0%[10 µM]	.	.	2.9%[10 µM]	.	.
c1ccc(CNc2ncnc3c2ncn3Cc2ccccc2)cc1	.	.	.	.	i	i
O=c1c2ccccc2ncn1-c1ccc(Br)cc1[N+](=O)[O-]	-23.0%	5.8µM*	?	-9.0%	i	i
CCCCCCCCCCCCC1CO1 (stereo not drawn)	-5.8%	.	.	10.9%	.	.
C=CCN1C(C(=O)c2ccccc2)=C(OC(=O)COc2ccccc2)c2ccccc2S1(=O)=O	?	?	?	?	?	11.6µM*
O=C(NCc1ccccn1)c1cc(-c2ccc(Cl)cc2)nc2ccccc12	2.6%	0.1%	18.4%	-11.4%	i	11.6µM*
SMILES	RORgamma inh	SW480 rerep	MCF10A rereplic	Gal4-VP16 FLuc	KB-3-1 tox	KB-V1 MDR tox
Cn1cc(/C=N/NC(=O)c2ccc(C#N)cc2F)c2ccccc21	5.01µM*	6.8%	-0.1%	?	i	i
CC(=O)Nc1ccc(C(=O)NC2CCSc3ccccc32)cc1 (stereo not drawn)	-11.9%	8.4%	4.9%	13.9%	i	i
COc1cc(OC)cc(-c2nnc3n2N=C(c2cc(OC)ccc2OC)CS3)c1	15.2%	.	.	3.1%	.	.
CCC(=O)NC(=S)Nc1ccc(-c2nc3ccccc3s2)cc1	1.58µM*	-3.8%	10.4%	?	i	i
CCOC(=O)CC(=O)CSc1ccc2nnc(-c3cccc(F)c3)n2n1	-13.2%	14.0%	29.8%	1.9%	i	i
CC12CCC=CC1C(c1ccc3ccccc3c1)N(Cc1ccccc1)C2=O (stereo not drawn)	?	.	.	2.8%	.	.
CCCc1cc2c(n1CCc1ccc(Cl)cc1)C(C)C1CN(C(=O)c3ccccc3)C(C)(C(=O)OC)C21 (stereo not drawn)	4.3%	.	.	-2.2%	.	.
Cc1cccc(C)c1NC(=O)CSc1nc(-c2ccco2)cc(C(F)(F)F)n1	-17.1%	20.6µM*	8.3%	-8.6%	i	i
CC(C)c1ccc(-c2c(C#N)c(N)nc(SCC(=O)N3CCCCC3)c2C#N)cc1	-4.5%	?	7.31µM*	-7.5%	?	?
O=C(Nc1cccc([N+](=O)[O-])c1)c1ccc2c(c1)OCCO2	?	-115.3%	6.9%	23.4%	?	20.6µM*
CCC(=O)N(c1nnc(SCC(=O)c2ccc[nH]2)s1)C1CC1	.	-1.4%	-1.9%	.	i	11.6µM*
CC(=O)N(C[C@@H](C)C(=O)O)c1c(I)cc(I)c(N)c1I	14.1%[2.98 µM]	-4.6%[20.6 µM]	9.3%[20.6 µM]	5.9%[17 µM]	.	.
O=C(NNC(=O)C12CC3CC(CC(C3)C1)C2)c1ccccn1	0.501µM*	?	?	4.47µM*	?	i
CCc1cc2c(=O)c(-c3cscn3)coc2c(CN(C)C)c1O	19.4%	?	10.3µM*	-3.1%	i	i
CC(C)CC(NC(=O)c1ccc(Cl)cc1)C(=O)OCC(=O)c1ccc2c(c1)NC(=O)CO2 (stereo not drawn)	11.2µM*	?	?	7.08µM*	7.31µM*	i
CCCCOc1ncnc2c1[nH]c1ccc(C)cc12	-24.0%	-1.1%	-2.0%	10µM*	?	7.31µM*
COc1cccc2cc(/C(C)=N/Nc3nc(-c4cc(C)ccc4C)cs3)c(=O)oc12	0.794µM*	-1.0%	0.4%	-5.5%	?	i
S=C(NCCc1ccccc1)NC1CC1	4.47µM*	-2.2%	-4.5%	?	i	i
COCCCNC(=S)Nc1cc(C)c(C)cc1C	7.08µM*	-0.6%	-1.4%	35.5µM*	?	i
CCCS(=O)(=O)N1CC(=O)N(c2ccc(Cl)cc2C)C(C)(C(=O)NC2CCCC2)C1 (stereo not drawn)	.	.	.	.	i	i
C[C@@H]1CN([C@@H](C)CO)C(=O)CCCn2nncc2CO[C@@H]1CN(C)C(=O)Nc1ccnc(N2CCOCC2)c1	.	.	.	.	i	i
CCn1c(=O)c(=O)[nH]c2cc(C(=O)N3CCN(Cc4ccc5c(c4)OCO5)CC3)ccc21	-18.8%	-32.6%	5.17µM*	7.8%	i	i
CCOC(=O)N1CCN(C(=O)c2ccc(Oc3ccc([N+](=O)[O-])cc3)cc2)CC1	12.0%	3.0%	-2.4%	-28.9%	i	7.31µM*
COc1ccc2c(c1)C=C/C2=C/c1ccc(N(C)C)cc1	.	.	.	.	i	i
CCC/C=C(\CCC)C(NP(=O)(c1ccccc1)c1ccccc1)c1ccc(C(F)(F)F)cc1 (stereo not drawn)	16.3%	.	.	?	.	.

Screening results (PubChem)
